Records with an inconclusive call do not appear. A call without a number means that no potency is given here. Activity calls are given as the source filed them. Calls follow the shape of the dose curve; as a rule, active = well fitted inhibition curve with a large enough effect; inconclusive = small, poorly fitted or top-dose-only effect, or effect the other way; inactive = flat fitted curve, though single readings scatter.
target: Pyruvate kinase (Leishmania mexicana) (UniProt Q27686); assay: Confirmation Assay for Inhibitors of Leishmania Mexicana Pyruvate Kinase (LmPK): for Probe SAR; settings: purified LmPK, ATP generation, Kinase-Glo luminescence; series mostly up to 57.5 µM
Sequence (Q27686 whole entry, looked up): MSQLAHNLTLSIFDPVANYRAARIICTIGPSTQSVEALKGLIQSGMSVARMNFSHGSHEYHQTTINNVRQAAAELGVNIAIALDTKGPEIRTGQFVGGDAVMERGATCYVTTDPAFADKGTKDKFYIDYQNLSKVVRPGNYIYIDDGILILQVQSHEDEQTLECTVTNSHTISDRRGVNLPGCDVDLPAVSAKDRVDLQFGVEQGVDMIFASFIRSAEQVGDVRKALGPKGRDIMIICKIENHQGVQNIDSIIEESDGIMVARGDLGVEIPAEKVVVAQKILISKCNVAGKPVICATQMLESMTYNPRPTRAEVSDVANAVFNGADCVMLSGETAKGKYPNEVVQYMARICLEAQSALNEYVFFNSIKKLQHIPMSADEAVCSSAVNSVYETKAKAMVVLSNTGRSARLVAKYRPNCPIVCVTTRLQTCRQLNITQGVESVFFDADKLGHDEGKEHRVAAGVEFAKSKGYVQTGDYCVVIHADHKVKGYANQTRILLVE
Procedure, shortened: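 Coupled luminescent assay: ATP produced by LmPK (0.1 nM) from ADP (0.1 mM, ~10-fold below Km) and PEP (0.5 mM, at Km) after 1 h RT, detected with Kinase-Glo. Data scaled between no-enzyme and uninhibited controls.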
Potency is read from the fitted curve at half-maximal effect.

| Structure (SMILES) | Potency |
| --- | --- |
| CCOc1ccc2[nH]c(C3C(=O)c4ccccc4C3=O)cc(=O)c2c1 | inactive |
| Cc1ccc(NS(=O)(=O)c2ccc3c(c2)CCN(C(=O)C(F)(F)F)C3)cc1C | inactive |
| O=C1c2ccccc2C(=O)N1c1cccnc1 | inactive |
| Cc1ccc(NS(=O)(=O)c2ccc(F)cc2)cc1C | inactive |
| CC(=O)Nc1ccccc1OC1=N[S+](=O)([O-])c2ccccc21 | inactive |
| O=S1(=O)N=C(Oc2ccccc2F)c2ccccc21 | 3.26 µM (active) |
| CCCCN1C(=O)c2ccccc2C1=O | inactive |
| O=S1(=O)N=C(OCc2ccccc2)c2ccccc21 | inactive |
| Cc1ccccc1NS(=O)(=O)c1ccc2c(c1)CCC(=O)N2 | inactive |
| CN(C)c1cccc(S(=O)(=O)N2CCN(S(=O)(=O)c3ccc4c(c3)OCCO4)CC2)c1 | inactive |
| O=C1NS(=O)(=O)C(c2ccccc2)C1c1ccccc1 (stereo not given) | inactive |
| Cc1ccc(NS(=O)(=O)c2ccc3[nH]c(=O)[nH]c3c2)cc1C | inactive |
| Cc1ccc(NS(=O)(=O)c2ccc3c(c2)CCC(C)(C)O3)cc1C | inactive |
| COc1ccc(Nc2c(-c3ccc(C)o3)nc3ccccn23)cc1 | inactive |
| O=C1c2ccccc2C(=O)N1c1cccc(O)c1 | inactive |
| N#Cc1cccc(OC2=NS(=O)(=O)c3ccccc32)c1 | 4.61 µM (active) |
| O=C1CCc2cc(S(=O)(=O)Nc3cccc(F)c3)ccc2N1 | inactive |
| O=C1c2ccccc2C(=O)N1c1cccc2cccnc12 | inactive |
| Cc1ccc(NS(=O)(=O)c2ccc(N3CCCC3=O)cc2)cc1C | inactive |
| Cc1ccc(NS(=O)(=O)c2ccc3c(c2)N(C)CCO3)cc1C | inactive |
| Cc1ccc2nc(-c3ccc(C)o3)c(NC3CCCC3)n2c1 | inactive |
| O=C1CCc2cc(S(=O)(=O)Nc3cccc(-c4ccccc4)c3)ccc2N1 | inactive |
| Cc1ccc(NS(=O)(=O)c2cc3c(cc2/C=C/c2ccccc2)NC(=O)CO3)cc1C | inactive |
| CN=c1nc(-c2ccccc2)n(-c2ccccc2)s1 | inactive |
| COc1cccc2ccc(C3C(=O)c4ccccc4C3=O)nc12 | inactive |
| Cc1cc(C)c2c(=O)cc(C3C(=O)c4ccccc4C3=O)[nH]c2c1 | inactive |
| Cc1ccc(NS(=O)(=O)c2ccc(-c3ccccc3)cc2)cc1C | inactive |
| O=C1c2ccc3ccccc3c2C(=O)C1c1cc(=O)c2ccccc2[nH]1 (stereo not given) | inactive |
| COc1cccc(NS(=O)(=O)c2ccc3c(c2)CCC(=O)N3)c1 | inactive |
| COc1ccc(-c2nc3ccccn3c2Nc2ccccc2C)cc1 | inactive |

Reference: PubChem BioAssay AID2561 (National Center for Advancing Translational Sciences (NCATS), 2010)
